Among the test systems are NCI-H226 lung; NCI-H322M lung; HOP-62 NSCLC; NCI-H460 lung; NCI-H522 lung; A549/ATCC NSCLC; 786-0 renal; COLO 205 colon; DU-145 prostate; MALME-3M melanoma; MDA-MB-231 breast; RXF 393 renal; SF-268 CNS; SF-295 CNS; SF-539 CNS; UACC-257 melanoma; M14 melanoma; HOP-92 NSCLC; K-562 leukemia.
Holding throughout (test): NCI-60 one-dose screen, 48 h (100 = growth as untreated, 0 = no growth, -100 = all killed)
Holding throughout (settings): 10 µM unless noted

The structures appear in SMILES notation. “And” between values parts separate entries of the source, which are not always exact repeats. Identical values can stand only once. The panel holds about 83,000 compounds, 20% with a hit somewhere; the sample as a whole holds those more often.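 Testing used 96-well plates and a 48-hour single-concentration exposure. Example: -40 means 40% of the starting cells died.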 A number with no mark means an inactive call. The source made the active and inactive calls. Rule for the calls: active = growth percent below 10; inactive = the rest.

As for `O=C=NC(c1ccccc1)(c1ccccc1)c1ccccc1`, the growth with NCI-H226 lung is 111%; with NCI-H322M lung, 104%; in the assay with HOP-62 NSCLC, 143%; with NCI-H460 lung it was 111%; in the assay with NCI-H522 lung it was 90.2%; in the assay with A549/ATCC NSCLC, 107%. Moreover, the growth is 95% in the assay on 786-0 renal; 101% in the assay with COLO 205 colon; 106% in the assay with DU-145 prostate; 95.2% with MALME-3M melanoma; 97.5% in the assay on MDA-MB-231 breast; 129% in the assay on RXF 393 renal. The growth in the assay on SF-268 CNS is 104%; with SF-295 CNS, 98%; in the assay on SF-539 CNS it was 110%; with UACC-257 melanoma it was 107%; with M14 melanoma it was 101%.

As for `CC1=C(/C=C/C(C)=C/C=C/C(C)=C/C(=O)Nc2ccc(O)cc2)C(C)(C)CCC1`, the growth in the assay with NCI-H322M lung was 101%; in the assay on HOP-62 NSCLC, 88.6%; with NCI-H460 lung it was 27.7%; in the assay on HOP-92 NSCLC, 103%; in the assay on NCI-H522 lung, -47.6% (active); in the assay with A549/ATCC NSCLC, 55.9%. The growth in the assay on 786-0 renal is 52.8%; with COLO 205 colon it was 38.6%; with DU-145 prostate, 68.4%; with MALME-3M melanoma, 76.1%; in the assay with MDA-MB-231 breast it was 54.5%; in the assay on RXF 393 renal it was 60.8%. The growth with SF-268 CNS is 60.8%; in the assay on SF-295 CNS it was 4.64% (active); with SF-539 CNS, -32.7% (active); in the assay with UACC-257 melanoma it was 76.7%; in the assay with M14 melanoma it was 53.5%.

On to `CNC(=O)c1cccnc1`, for which the growth was 107% with NCI-H226 lung; 110% in the assay on NCI-H322M lung; 109% in the assay with NCI-H460 lung; 109% in the assay on HOP-92 NSCLC; 91.4% in the assay with NCI-H522 lung; 92.8% in the assay on A549/ATCC NSCLC. Further, the growth in the assay with 786-0 renal was 99.6%; with COLO 205 colon, 121%; in the assay on DU-145 prostate, 116%; in the assay with MALME-3M melanoma, 86.8%; in the assay on MDA-MB-231 breast, 102%; with RXF 393 renal, 114%. The growth is 103% with SF-268 CNS; 100% with SF-295 CNS; 100% in the assay on SF-539 CNS; 92.4% with UACC-257 melanoma; 104% with M14 melanoma.

As to `O=C1OC2(c3ccccc31)c1ccc(O)c(O)c1Oc1c2ccc(O)c1O`, the growth in the assay on NCI-H226 lung is 90.5% and 121%; in the assay with NCI-H322M lung, 109% and 130%; in the assay with HOP-62 NSCLC it was 114% and 101%; in the assay on NCI-H460 lung it was 114% and 109%; in the assay on NCI-H522 lung, 89.8% and 84.1%; in the assay on A549/ATCC NSCLC, 105%. The growth in the assay with 786-0 renal was 109% and 117%; with COLO 205 colon, 115% and 117%; in the assay on DU-145 prostate, 116% and 119%; with K-562 leukemia, 115% and 92.6%; in the assay with MALME-3M melanoma, 126% and 114%; in the assay with MDA-MB-231 breast, 110% and 108%. The growth is 102% and 120% in the assay on RXF 393 renal; 108% and 114% with SF-268 CNS; 110% and 130% in the assay on SF-295 CNS; 108% and 125% in the assay with SF-539 CNS; 106% in the assay on UACC-257 melanoma; 113% with M14 melanoma.

For `CCN(CC)CCc1nc(-c2ccccc2)no1`, the growth in the assay on NCI-H322M lung was 100% and 102%; in the assay on HOP-62 NSCLC, 65.2% and 98.6%; in the assay on NCI-H460 lung, 102% and 113%; with HOP-92 NSCLC, 81.5% and 109%; with NCI-H522 lung, 88.5%; in the assay on A549/ATCC NSCLC it was 97.5% and 103%. In addition, the growth in the assay on 786-0 renal is 89.5% and 101%; in the assay with COLO 205 colon it was 109%; with K-562 leukemia, 118%; with MALME-3M melanoma, 86.2% and 120%; in the assay on MDA-MB-231 breast it was 67.6% and 110%; in the assay with RXF 393 renal, 74.5% and 113%. Also, the growth with SF-268 CNS was 79.9% and 98.3%; with SF-295 CNS, 105% and 101%; in the assay on SF-539 CNS, 83.5% and 109%; in the assay on UACC-257 melanoma, 87.2% and 90.3%; in the assay on M14 melanoma it was 87.9% and 98.5%.
